High-throughput results as filed in PubChem.
The entries come from a sample that favours hits as a whole.
Giardia FBPA inh-1: qHTS Assay for Inhibitors of Fructose-1,6-bisphosphate Aldolase from Giardia Lamblia | purified Giardia FBPA | Potency, µM (top dose mostly 59.6 µM), inactives show at the highest dose activity, negative = inhibition, hits mostly inhibitors | 290,000 tested, 0.71% active; also: potency is read from the fitted curve at half-maximal effect; % is scaled to controls: 0 for no effect and ±100 for the full control effect; nearly all actives have a fitted effect of over 55% in size
Target sequence (A8B2U2 whole entry, looked up): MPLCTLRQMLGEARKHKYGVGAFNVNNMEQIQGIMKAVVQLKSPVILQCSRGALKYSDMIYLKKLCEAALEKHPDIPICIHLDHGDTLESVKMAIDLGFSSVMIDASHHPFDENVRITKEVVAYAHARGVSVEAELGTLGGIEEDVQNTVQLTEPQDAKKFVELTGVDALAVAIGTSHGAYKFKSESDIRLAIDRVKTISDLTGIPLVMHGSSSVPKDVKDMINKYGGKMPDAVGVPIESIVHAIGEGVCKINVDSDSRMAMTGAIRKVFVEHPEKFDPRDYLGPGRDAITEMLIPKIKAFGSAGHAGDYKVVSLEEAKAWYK
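Giardia FBPA (40 nM reagent) was preincubated 10 min at RT with compound (up to 57.5 uM final), then substrate plus GAPDH/TPI/NAD/arsenate coupling system with diaphorase/resazurin was added; resorufin fluorescence (525/598 nm) was read after 20 min.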
Cycloheximide cs: Cycloheximide Counterscreen for Small Molecule Inhibitors of Shiga Toxin | cell reporter, cycloheximide protein synthesis inhibition counterscreen | max response, % | 300,000 tested, 12% active | AID 2314, 2010; in the data active = max response mostly above about 13%, no sharp cut-off; inactive = mostly below about 14%; also: read at 38.3 µM for the half of the compounds with a filed dose; 0% is about no effect
RE007 growth inh: qHTS Assay for Inhibitors of the HIV-1 protein Vpr; AID 651644, 2012; 360,000 tested, 0.21% active; S. pombe RE007 Vpr strain, BacTiter-Glo ATP luminescence, 24 h; Potency, µM (doses to about 92.2 µM), for the others: at the highest dose activity change, negative = less growth, usual class: inhibitors; active = well fitted falling curve with a large enough effect; inconclusive = small, poorly fitted or top-dose-only effect; inactive = no such curve, though single readings can be large or run the other way; also: potency is read from the fitted curve at half-maximal effect; % is scaled to controls: 0 for no effect and ±100 for the full control effect; nearly all actives have a fitted effect of over 50% in size
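Fission yeast strain RE007, carrying one chromosomally integrated HIV-1 vpr copy, was seeded at OD 0.01 in PMG+AL medium with 23 nL pinned compound. After 24 h at 30 °C and 99% humidity, viability was read by BacTiter-Glo luminescence.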
Tb PYK inh: qHTS of Trypanosoma Brucei Inhibitors. pyruvate kinase (Trypanosoma brucei), Q57TT1. TbPYK enzyme, Kinase-Glo Plus ATP luminescence, 45 min. Potency, µM (series often up to 76.8 µM), without a hit: at the highest dose activity, negative = inhibition, actives largely listed as inhibitors. 410,000 tested, 0.12% active. AID 624173, 2012; also: potency is read from the fitted curve at half-maximal effect; % is scaled to controls: 0 for no effect and ±100 for the full control effect; nearly all actives have a fitted effect of over 50% in size
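Activity of T. brucei pyruvate kinase was followed by Kinase-Glo Plus luminescence after the enzyme reacted 45 min at room temperature with 130 uM ADP (final) and substrate. Test compounds were added before ADP at multiple concentrations.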
Shiga toxin inh: A qHTS for Small Molecule Inhibitors of Shiga Toxin | Vero cells, Shiga toxin protein synthesis inhibition reporter | inhibition, % at 38.7 µM | 290,000 tested, 9.2% active | AID 2315, 2010; in the data active = inhibition mostly above about 28%, no sharp cut-off; inactive = mostly below about 43%; also: 0% is about no effect
LmPK inhibitor: qHTS Assay for Inhibitors of Leishmania Mexicana Pyruvate Kinase (LmPK); Potency, µM (titrated, usually from 57.5 µM), for inactives: top-dose activity change, negative = inhibition, most hits filed as inhibitors; AID 1721, 2009; purified LmPK, Kinase-Glo ATP luminescence, 1 h; Q27686; 290,000 tested, 0.37% active; also: potency is read from the fitted curve at half-maximal effect; % is scaled to controls: 0 for no effect and ±100 for the full control effect
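Purified LmPK (0.1 nM) with 0.5 mM PEP and 0.1 mM ADP in imidazole buffer pH 7.2 with MgCl2/KCl, 1 h at room temperature. ATP formed was read by luciferase luminescence and normalized to no-enzyme and uninhibited controls.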
Giardia growth: qHTS Assay for Inhibitors of Fructose-1,6-bisphosphate Aldolase from Giardia Lamblia: Giardia lamblia growth inhibition; Giardia lamblia trophozoite growth inhibition; 1,500 tested, 5% active; shares compounds with Giardia FBPA inh-1; Potency, µM (doses to about 57.5 µM), for the others: at the highest dose activity change, negative = inhibition, actives largely listed as inhibitors; AID 2785, 2010;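 also: potency is read from the fitted curve at half-maximal effect; trophozoites exposed to compound for 48 h at 37 °C; % is scaled to controls: 0 for no effect and ±100 for the full control effect; nearly all actives have a fitted effect of over 70% in size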
Mammalian tox: qHTS Assay for Inhibitors of Fructose-1,6-bisphosphate Aldolase from Giardia Lamblia: Mammalian cellular toxicity; shares compounds with Giardia FBPA inh-1; AID 2786, 2010; Potency, µM (highest dose often 57.5 µM), without a hit: at the highest dose viability change, negative = toxicity, usual class: inhibitors; 1,500 tested, 4% active; mammalian cell viability counter-screen, qHTS;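 also: Chinese hamster ovary cells used as mammalian cytotoxicity surrogate; viability measured as cellular ATP by luminescence; potency is read from the fitted curve at half-maximal effect; compound exposure lasted 48 h before reading; % is scaled to controls: 0 for no effect and ±100 for the full control effect; nearly all actives have a fitted effect of over 60% in size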
Giardia FBPA inh-2: qHTS Assay for Inhibitors of Fructose-1,6-bisphosphate Aldolase from Giardia Lamblia: Primary screen confirmation | shares compounds with Giardia FBPA inh-1 | purified Giardia aldolase enzyme activity, qHTS | Potency, µM (doses to about 57.5 µM), for inactives: at the top dose activity change, negative = inhibition, most hits filed as inhibitors | 1,500 tested, 5% active | AID 2787, 2010; also: potency is read from the fitted curve at half-maximal effect; % is scaled to controls: 0 for no effect and ±100 for the full control effect; nearly all actives have a fitted effect of over 45% in size
Rabbit aldolase: qHTS Assay for Inhibitors of Fructose-1,6-bisphosphate Aldolase from Giardia Lamblia: Rabbit FBPA Selectivity; Rabbit muscle FBPA enzyme inhibition, selectivity counter-screen; shares compounds with Giardia FBPA inh-1; 1,500 tested, 4% active; Potency, µM (titrated, usually from 57.5 µM), for inactives: at the highest dose activity, negative = inhibition, hits mostly inhibitors; AID 2794, 2010; also: potency is read from the fitted curve at half-maximal effect; % is scaled to controls: 0 for no effect and ±100 for the full control effect; nearly all actives have a fitted effect of over 60% in size
Target sequence (P00883 whole entry, looked up): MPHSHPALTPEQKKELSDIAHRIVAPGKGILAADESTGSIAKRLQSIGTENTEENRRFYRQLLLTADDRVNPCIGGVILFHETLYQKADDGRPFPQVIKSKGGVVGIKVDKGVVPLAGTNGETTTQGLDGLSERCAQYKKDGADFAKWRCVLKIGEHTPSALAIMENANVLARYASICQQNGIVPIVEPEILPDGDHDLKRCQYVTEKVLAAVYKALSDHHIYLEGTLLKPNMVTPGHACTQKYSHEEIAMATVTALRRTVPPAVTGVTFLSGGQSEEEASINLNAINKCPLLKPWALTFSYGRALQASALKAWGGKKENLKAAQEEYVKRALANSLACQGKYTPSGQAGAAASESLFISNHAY
GAPDH coupling: qHTS Assay for Inhibitors of Fructose-1,6-bisphosphate Aldolase from Giardia Lamblia: Coupling assay counterscreen confirmation. Potency, µM (highest dose often 57.5 µM), inactives show at the highest dose activity change, negative = inhibition, actives largely listed as inhibitors. AID 2795, 2010. shares compounds with Giardia FBPA inh-1. 1,500 tested, 6% active. GAPDH coupling enzyme counterscreen, biochemical, qHTS; also: potency is read from the fitted curve at half-maximal effect; % is scaled to controls: 0 for no effect and ±100 for the full control effect; nearly all actives have a fitted effect of over 55% in size
Numbers without * were called inactive; [ ] = dose if it differs, or a comment. Unless noted, calls follow the shape of the dose curve; as a rule, active = well fitted curve in the direction sought with a large enough effect; inconclusive = small, poorly fitted or top-dose-only effect, or another doubt; inactive = no such curve, though single readings can be large; an effect the other way counts as inactive or inconclusive.

Cc1cccc(NC(=S)NC(=O)C(c2ccccc2)c2ccccc2)n1 was read as RE007 growth inh 12% and Tb PYK inh -13%.
Cc1ccc(C)c(OCCCn2c(-c3ccc(Cl)cc3)nc3ccccc3c2=O)c1 was read as Tb PYK inh 3%.
`Cc1ccc2c(Sc3ccc(Cl)cc3)c(C(=O)N3CCC(C)CC3)[nH]c2c1` gave Tb PYK inh 2%.
For Cc1nnc(NC(=O)c2ccc(S(=O)(=O)N3CCc4ccccc4C3)cc2)o1 the results were Giardia FBPA inh-1 18µM*, Cycloheximide cs -3, RE007 growth inh 18%, Tb PYK inh 5%, Shiga toxin inh -9, LmPK inhibitor 6%, Giardia growth inconclusive, Mammalian tox 1%, Giardia FBPA inh-2 -7%, Rabbit aldolase 7% and GAPDH coupling 6%.
`COc1ccc(-c2n[nH]c(=S)n2N)c(OC)c1` gave Giardia FBPA inh-1 10µM*, Cycloheximide cs 14, RE007 growth inh 6%, Tb PYK inh -29%, Shiga toxin inh -4, LmPK inhibitor 6%, Giardia growth -13%, Mammalian tox 0%, Giardia FBPA inh-2 0%, Rabbit aldolase 12% and GAPDH coupling 10%.
For Cc1nnc(N/N=C/c2ccc(-c3ccc(Br)cc3)o2)n1N the results were Giardia FBPA inh-1 16µM*, Cycloheximide cs 15, RE007 growth inh -30%, Tb PYK inh -1%, Shiga toxin inh 62, LmPK inhibitor 2%, Giardia growth -3%, Mammalian tox 5%, Giardia FBPA inh-2 inconclusive, Rabbit aldolase inconclusive and GAPDH coupling -21%.
O=C(Oc1ccccc1)N1CCC2(CC1)CCN(c1ccccn1)CC2 was read as Giardia FBPA inh-1 -17% and Tb PYK inh 4%.
COc1cccc(OC)c1C(=O)Nc1sc2c(c1C(N)=O)CCN(Cc1ccccc1)C2 was read as Giardia FBPA inh-1 13µM*, Cycloheximide cs 1, RE007 growth inh -2%, Tb PYK inh 0%, Shiga toxin inh 0, LmPK inhibitor 5%, Giardia growth -54%, Mammalian tox -6%, Giardia FBPA inh-2 -2%, Rabbit aldolase 15% and GAPDH coupling -10%.
O=C(CC1CCS(=O)(=O)C1)NC1CCCCC1 (configuration not stated) was read as Giardia FBPA inh-1 3%, Cycloheximide cs -2, RE007 growth inh 7%, Tb PYK inh 3%, Shiga toxin inh -6 and LmPK inhibitor 0%.
Screening Cc1ccc(NC(=O)Nn2cnnc2)c(C)c1 returned Giardia FBPA inh-1 9%, Cycloheximide cs -3, RE007 growth inh 15%, Tb PYK inh -4%, Shiga toxin inh -8 and LmPK inhibitor 5%.
O=C(c1ccccc1)N1CCN(Cc2ccccc2C(F)(F)F)CC1 was read as Giardia FBPA inh-1 20µM*, Cycloheximide cs 5, RE007 growth inh -7%, Tb PYK inh -2%, Shiga toxin inh 39, LmPK inhibitor -3%, Giardia growth 35%, Mammalian tox 3%, Giardia FBPA inh-2 2%, Rabbit aldolase 3% and GAPDH coupling 13%.
`Nn1cnnc1N/N=C/c1cccc(Cl)c1Cl` gave Giardia FBPA inh-1 inconclusive, Cycloheximide cs -2, RE007 growth inh -15%, Tb PYK inh -8%, Shiga toxin inh -4, LmPK inhibitor -10%, Giardia growth -4%[38.3 µM], Mammalian tox -7%, Giardia FBPA inh-2 9.2µM*, Rabbit aldolase 12µM* and GAPDH coupling 15µM*.
Screening Cc1cc(C)n2c(=S)[nH]nc2n1 returned Giardia FBPA inh-1 2.2µM*, Cycloheximide cs -4, RE007 growth inh 5%, Tb PYK inh 10µM*, Shiga toxin inh -3, LmPK inhibitor 1%, Giardia growth -5%[38.3 µM], Mammalian tox 3%, Giardia FBPA inh-2 -1%, Rabbit aldolase inconclusive and GAPDH coupling -19%.
Screening Cc1ccc2nc(-c3ccc(NC(=O)Cc4ccccc4)cc3)sc2c1 returned Tb PYK inh -5%.
For CC(C)(C)N(CC#CCC(O)(c1ccccc1)c1ccccc1)CCO the results were Giardia FBPA inh-1 20µM*, Cycloheximide cs 5, RE007 growth inh 18%, Tb PYK inh -6%, Shiga toxin inh 6, LmPK inhibitor -1%, Giardia growth -6%, Mammalian tox -3%, Giardia FBPA inh-2 -2%, Rabbit aldolase 12% and GAPDH coupling 9%.
Screening CCn1c(CCc2ccccc2)nc2ccccc21 returned Giardia FBPA inh-1 14µM*, Cycloheximide cs 32*, RE007 growth inh -14%, Tb PYK inh 2%, Shiga toxin inh 27, LmPK inhibitor 1%, Giardia growth -15%, Mammalian tox -10%, Giardia FBPA inh-2 -4%, Rabbit aldolase -2% and GAPDH coupling -2%.
